These results are taken from PubChem BioAssay (EPA / NIEHS).

The source made the active and inactive calls. Rule for the calls: active = hit-call score of the fitted dose curve at least 0.9, where 1 is the maximum; inactive = score below 0.9.

Assay [1] addresses CCAAT/enhancer-binding protein beta (Homo sapiens) (UniProt P17676). Briefly: ATG_C_EBP_CIS: Attagene CIS-FACTORIAL HepG2 Assay for human CCAAT/Enhancer Binding Protein (C/EBP) beta (AID 2282927). As to conditions: HepG2 Attagene cis-factorial transcription factor reporter; actives raise or lower the signal. The gist of the method: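 Chemical-treated HepG2 cells (24 h) bearing cis-regulated reporter constructs were processed for total RNA, then reverse transcription, PCR amplification, fluorescent primer extension and fragment analysis; gain- and loss-of-signal were fitted against DMSO.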

Assay [2] in a line: ATG_DR4_LXR_CIS: Attagene CIS-FACTORIAL HepG2 Assay for human Liver X Receptor (LXR), DR4 submotif (AID 2282929). As to conditions: HepG2 Attagene DR4 cis-reporter, mRNA transcription; actives raise or lower the signal. The method in brief:
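HepG2 cells transiently transfected with cis-promoter-driven multiplexed reporter units (DR4 element) were dosed for 24 h. Reporter mRNA was quantified by RT-PCR, fluorescent primer extension, HpaI digestion and capillary electrophoresis; bidirectional fitting versus DMSO baseline.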

Assay [3] can be described thus: ATG_AP_2_CIS: Attagene CIS-FACTORIAL HepG2 Assay for human Activator Protein 2 (AP-2) (AID 2282932). The conditions noted are these: HepG2 AP-2 cis-reporter, Attagene transcription factor profiling; actives raise or lower the signal. The method in brief: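 Assay in transfected HepG2 with promoter-regulated reporters, 24 h incubation after dosing. Signal is reporter mRNA fluorescence (RT-PCR, capillary electrophoresis), analysed for both increases and decreases relative to DMSO controls.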

Assay [4] concerns the target Transcription factor E2F1 (Homo sapiens) (UniProt Q01094). Briefly: ATG_E2F_CIS: Attagene CIS-FACTORIAL HepG2 Assay for human E2F Transcription Factor 1 (AID 2282935). As to conditions: HepG2 Attagene cis-reporter, E2F reporter RNA transcripts; actives raise or lower the signal. The gist of the method: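 In this cis-factorial format, endogenous factor activity drives transfected reporters in HepG2; transcripts collected at 24 h are quantified by fluorescence after RT-PCR and capillary separation.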

The nature of assay [5]: ATG_E_Box_CIS: Attagene CIS-FACTORIAL HepG2 Assay for human Enhancer Box (E-box) (AID 2282936). The conditions noted are these: HepG2 E-box cis-reporter transcription, actives raise or lower the signal. The method in brief:
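Measured 24 h post-dosing in HepG2 cells transfected with multiple cis-regulated reporter units, signal being reporter mRNA induction detected by fluorescent RT-PCR with capillary electrophoresis; gain or loss fitted against DMSO.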

Assay [6] is described as follows: ATG_M_19_CIS: Attagene CIS-FACTORIAL HepG2 Assay for M19 Transcription Factor (Internal Marker) (AID 2282939). The conditions noted are these: HepG2 Attagene CIS-FACTORIAL M19 internal marker reporter; actives raise or lower the signal. The method in brief:
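Following a 24 h exposure, RNA from transfected HepG2 cells was reverse-transcribed, PCR-amplified with reporter-specific primers, end-labelled with 6-FAM and HpaI-digested before capillary separation. Values represent gain or loss versus DMSO.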

The nature of assay [7]: ATG_GLI_CIS: Attagene CIS-FACTORIAL HepG2 Assay for human Zinc Finger Protein GLI1 (AID 2282945). As to conditions: HepG2, Attagene cis-factorial reporter mRNA, GLI element; actives raise or lower the signal. The gist of the method: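 HepG2 cells transiently transfected with cis-promoter multiplexed reporter units report endogenous transcription factor activity. After 24 h chemical exposure, reporter mRNA was quantified by RT-PCR, 6-FAM labelling, HpaI digestion and capillary electrophoresis, with bidirectional fitting against DMSO.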

Assay [8] in a line: ATG_ISRE_CIS: Attagene CIS-FACTORIAL HepG2 Assay for human Interferon Regulatory Factor 1 (IRF1) binding to an Interferon-Stimulated Response Element (ISRE) (AID 2282948). The conditions noted are these: HepG2 ISRE cis-reporter (Attagene), mRNA transcription readout; actives raise or lower the signal. The method in brief: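 Read-out: fluorescent RT-PCR products resolved by capillary electrophoresis, reporting endogenous transcription factor activity via ISRE-driven reporter mRNA in transfected HepG2 cells dosed for 24 h; gain or loss fitted relative to DMSO.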

Assay [9] is described as follows: ATG_M_32_CIS: Attagene CIS-FACTORIAL HepG2 Assay for M32 Transcription Factor (Internal Marker) (AID 2282949).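 Note: background control marker of the multiplexed CIS panel rather than a real target.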 As to conditions: HepG2 Attagene cis-factorial M32 reporter, mRNA; actives raise or lower the signal. The method in brief:
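Using DMSO as baseline, bidirectional curve fits were applied to reporter mRNA signals. These came from transiently transfected HepG2 cells exposed for 24 h, with RNA analysed by RT-PCR, FAM primer extension, HpaI digestion and CE.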

Assay [10] concerns the target Hepatocyte nuclear factor 6 (Homo sapiens) (UniProt Q9UBC0). Put plainly: ATG_HNF6_CIS: Attagene CIS-FACTORIAL HepG2 Assay for human Hepatocyte Nuclear Factor 6 (HNF6) (AID 2282952). The conditions noted are these: HepG2 Attagene cis-factorial HNF6 reporter transcription; actives raise or lower the signal. The method in brief: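 Using cis-element reporters in HepG2 liver cells, the assay tracks endogenous factor-driven transcription 24 h post-dosing. Signal comes from 6-FAM-labelled, HpaI-digested RT-PCR fragments, with gain or loss scored against DMSO.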

In assay [11] the target is Heat shock factor protein 1 (Homo sapiens) (UniProt Q00613). Put plainly: ATG_HSE_CIS: Attagene CIS-FACTORIAL HepG2 Assay for human Heat Shock Transcription Factor 1 (HSE) (AID 2282953). As to conditions: HepG2 HSE cis-reporter, Attagene RNA transcription; actives raise or lower the signal. The gist of the method:
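After a 24 h incubation with test chemical, transfected HepG2 cells were harvested for RNA; reporter transcripts were measured by RT-PCR and capillary electrophoresis. Values reflect gain or loss of signal relative to DMSO.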

Assay [12] is described as follows: ATG_PXRE_CIS: Attagene CIS-FACTORIAL HepG2 Assay for human Pregnane X Receptor Element (PXRE) (AID 2282957). The conditions noted are these: HepG2 Attagene CIS-FACTORIAL PXRE reporter, mRNA; actives raise or lower the signal. The method in brief:
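Using HepG2 transfected with multiple reporter transcription units, endogenous factor-driven transcription was scored as reporter mRNA after 24 h exposure.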

Assay [13] can be described thus: ATG_Sox_CIS: Attagene CIS-FACTORIAL HepG2 Assay for human SRY-box transcription factor (SOX) (AID 2282960). The conditions noted are these: HepG2 Attagene cis-factorial SOX reporter, mRNA; actives raise or lower the signal. The method in brief:
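HepG2 cells transiently transfected with cis-element-driven multiple reporter transcription units, dosed 24 h; reporter mRNA measured by RT-PCR, FAM labelling, HpaI digestion and capillary electrophoresis. Bidirectional fit versus DMSO baseline.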

The target in assay [14] is Transcription factor Sp1 (Homo sapiens) (UniProt P08047). Put plainly: ATG_Sp1_CIS: Attagene CIS-FACTORIAL HepG2 Assay for human Specificity Protein 1 (Sp1) (AID 2282961). The conditions noted are these: HepG2 Sp1 cis-reporter transcription, actives raise or lower the signal. The method in brief:
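HepG2 cells transiently transfected with multiple reporter transcription units driven by cis-regulatory elements; Sp1-responsive reporter mRNA measured 24 h after dosing by RT-PCR and capillary electrophoresis fluorescence, fitted bidirectionally against DMSO baseline.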

Assay [15] deals with Signal transducer and activator of transcription 3 (Homo sapiens) (UniProt P40763). Briefly: ATG_STAT3_CIS: Attagene CIS-FACTORIAL HepG2 Assay for human Signal Transducer and Activator of Transcription 3 (STAT3) (AID 2282963). As to conditions: HepG2, Attagene cis-factorial STAT3 reporter transcription; actives raise or lower the signal. The method in brief:
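Uses human liver HepG2 transiently carrying cis-regulated reporter transcription units. Following 24 h dosing, reporter mRNA induction was detected by RT-PCR and capillary electrophoresis, analysed bidirectionally versus DMSO.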

Assay [16] can be described thus: ATG_TA_CIS: Attagene CIS-FACTORIAL HepG2 Assay for human TA Basal Promoter (AID 2282964). The conditions noted are these: HepG2 Attagene CIS-factorial TA basal promoter reporter; actives raise or lower the signal. The gist of the method:
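Multiplexed mRNA reporter assay, HepG2, 24 h. Reporter cDNA amplified, 6-FAM primer-extended, HpaI-cut, CE-sized; DMSO = negative control and baseline.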

The nature of assay [17]: ATG_TCF_b_cat_CIS: Attagene CIS-FACTORIAL HepG2 Assay for human T-Cell-Factor with beta-catenin (TCF/b-cat) (AID 2282965). As to conditions: HepG2 TCF/beta-catenin cis-reporter transcription, actives raise or lower the signal. The gist of the method:
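In this cis-format system, transfected HepG2 cells report endogenous transcription factor activity. Readout after 24 h exposure is reporter transcript abundance from RT-PCR and capillary electrophoresis, analysed for gain or loss of signal versus DMSO.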

A short description of assay [18]: ATG_TAL_CIS: Attagene CIS-FACTORIAL HepG2 Assay for human TAL Basal Promoter (AID 2282966).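 Note: background control endpoint measuring basal TAL promoter reporter mRNA not a specific factor.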 As to conditions: HepG2 Attagene cis-factorial TAL promoter reporter; actives raise or lower the signal. The gist of the method: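 After 24 hours of chemical exposure, transfected HepG2 cells yielded RNA that was converted to 6-FAM-labelled, HpaI-digested reporter fragments for capillary electrophoresis. Values derive from bidirectional fitting against DMSO controls.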

Assay [19] deals with X-box-binding protein 1 (Homo sapiens) (UniProt P17861). Briefly: ATG_Xbp1_CIS: Attagene CIS-FACTORIAL HepG2 Assay for human X-box Binding Protein 1 (XBP1) (AID 2282972). The conditions noted are these: HepG2 XBP1 cis-element reporter, Attagene multiplex; actives raise or lower the signal. The method in brief: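 Read-out: fluorescent reporter mRNA fragments resolved by capillary electrophoresis after RT-PCR. Human HepG2 liver cells carried transfected cis-promoter reporter units and were exposed to chemicals for 24 hours. Gain or loss of signal fitted relative to DMSO baseline.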
Sequence of X-box-binding protein 1 (Homo sapiens) (P17861 whole entry, looked up, the tested form may be a part): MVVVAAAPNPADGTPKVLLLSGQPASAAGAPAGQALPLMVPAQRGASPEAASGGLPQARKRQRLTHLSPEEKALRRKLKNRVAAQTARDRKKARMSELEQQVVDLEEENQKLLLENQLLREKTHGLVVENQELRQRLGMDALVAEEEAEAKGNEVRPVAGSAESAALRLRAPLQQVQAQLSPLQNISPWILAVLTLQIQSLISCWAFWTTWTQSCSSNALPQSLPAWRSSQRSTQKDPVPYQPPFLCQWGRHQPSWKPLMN

Sequence of CCAAT/enhancer-binding protein beta (Homo sapiens) (P17676 whole entry, looked up, the tested form may be a part): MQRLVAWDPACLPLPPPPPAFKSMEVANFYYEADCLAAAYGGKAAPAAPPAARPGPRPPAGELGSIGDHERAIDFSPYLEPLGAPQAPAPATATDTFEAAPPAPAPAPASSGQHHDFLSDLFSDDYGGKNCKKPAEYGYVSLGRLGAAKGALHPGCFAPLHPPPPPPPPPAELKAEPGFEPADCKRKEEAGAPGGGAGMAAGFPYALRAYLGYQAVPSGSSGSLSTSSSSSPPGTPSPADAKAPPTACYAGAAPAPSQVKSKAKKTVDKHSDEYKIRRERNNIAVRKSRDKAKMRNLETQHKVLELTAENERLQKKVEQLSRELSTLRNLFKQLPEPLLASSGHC
Sequence of Heat shock factor protein 1 (Homo sapiens) (Q00613 whole entry, looked up): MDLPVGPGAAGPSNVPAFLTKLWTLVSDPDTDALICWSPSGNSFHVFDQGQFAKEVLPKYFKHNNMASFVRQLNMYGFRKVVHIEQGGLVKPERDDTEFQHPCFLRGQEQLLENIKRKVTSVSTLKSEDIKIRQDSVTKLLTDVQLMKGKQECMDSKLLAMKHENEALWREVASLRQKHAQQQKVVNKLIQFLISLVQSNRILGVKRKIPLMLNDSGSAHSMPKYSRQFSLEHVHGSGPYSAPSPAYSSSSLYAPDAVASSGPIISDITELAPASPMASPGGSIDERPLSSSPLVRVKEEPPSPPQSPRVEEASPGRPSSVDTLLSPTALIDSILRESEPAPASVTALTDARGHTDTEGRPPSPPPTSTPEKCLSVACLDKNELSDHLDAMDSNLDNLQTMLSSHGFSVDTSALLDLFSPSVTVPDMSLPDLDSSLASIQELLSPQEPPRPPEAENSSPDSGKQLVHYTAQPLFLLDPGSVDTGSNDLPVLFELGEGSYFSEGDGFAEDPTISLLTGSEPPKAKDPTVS
Sequence of Transcription factor Sp1 (Homo sapiens) (P08047 whole entry, looked up): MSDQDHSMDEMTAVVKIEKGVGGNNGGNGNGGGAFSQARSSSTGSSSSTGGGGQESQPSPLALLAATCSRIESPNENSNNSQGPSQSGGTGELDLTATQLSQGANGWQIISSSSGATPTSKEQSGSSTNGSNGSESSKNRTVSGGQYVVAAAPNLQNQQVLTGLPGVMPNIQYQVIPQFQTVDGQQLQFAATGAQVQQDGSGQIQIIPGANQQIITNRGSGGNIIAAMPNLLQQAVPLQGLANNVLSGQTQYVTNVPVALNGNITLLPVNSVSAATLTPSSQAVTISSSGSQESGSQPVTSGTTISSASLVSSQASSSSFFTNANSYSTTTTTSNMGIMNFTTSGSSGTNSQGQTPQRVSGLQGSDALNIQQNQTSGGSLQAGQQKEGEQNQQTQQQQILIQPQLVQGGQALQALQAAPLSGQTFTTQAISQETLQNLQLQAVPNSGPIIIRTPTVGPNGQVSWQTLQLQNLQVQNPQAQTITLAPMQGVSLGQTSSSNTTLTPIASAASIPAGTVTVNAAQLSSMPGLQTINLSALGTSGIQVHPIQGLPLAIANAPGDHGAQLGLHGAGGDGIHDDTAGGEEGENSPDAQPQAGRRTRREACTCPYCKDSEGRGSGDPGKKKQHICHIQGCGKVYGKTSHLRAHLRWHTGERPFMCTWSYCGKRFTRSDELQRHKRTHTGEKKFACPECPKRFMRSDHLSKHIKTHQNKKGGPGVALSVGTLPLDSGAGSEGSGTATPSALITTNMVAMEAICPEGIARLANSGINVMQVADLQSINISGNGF
Sequence of Hepatocyte nuclear factor 6 (Homo sapiens) (Q9UBC0 whole entry, looked up, the tested form may be a part): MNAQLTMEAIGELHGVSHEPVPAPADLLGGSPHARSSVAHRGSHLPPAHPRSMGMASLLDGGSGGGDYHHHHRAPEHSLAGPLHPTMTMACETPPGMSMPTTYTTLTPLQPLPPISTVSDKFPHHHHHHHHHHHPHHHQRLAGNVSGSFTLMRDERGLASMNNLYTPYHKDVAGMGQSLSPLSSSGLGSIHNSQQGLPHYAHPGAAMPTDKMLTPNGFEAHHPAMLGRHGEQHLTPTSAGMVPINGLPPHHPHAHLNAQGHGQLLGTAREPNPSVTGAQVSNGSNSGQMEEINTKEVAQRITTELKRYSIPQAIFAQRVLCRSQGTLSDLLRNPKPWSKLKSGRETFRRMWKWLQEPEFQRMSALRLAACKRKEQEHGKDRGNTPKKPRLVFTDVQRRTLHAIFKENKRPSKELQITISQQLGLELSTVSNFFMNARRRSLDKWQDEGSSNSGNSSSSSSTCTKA
Sequence of Transcription factor E2F1 (Homo sapiens) (Q01094 whole entry, looked up): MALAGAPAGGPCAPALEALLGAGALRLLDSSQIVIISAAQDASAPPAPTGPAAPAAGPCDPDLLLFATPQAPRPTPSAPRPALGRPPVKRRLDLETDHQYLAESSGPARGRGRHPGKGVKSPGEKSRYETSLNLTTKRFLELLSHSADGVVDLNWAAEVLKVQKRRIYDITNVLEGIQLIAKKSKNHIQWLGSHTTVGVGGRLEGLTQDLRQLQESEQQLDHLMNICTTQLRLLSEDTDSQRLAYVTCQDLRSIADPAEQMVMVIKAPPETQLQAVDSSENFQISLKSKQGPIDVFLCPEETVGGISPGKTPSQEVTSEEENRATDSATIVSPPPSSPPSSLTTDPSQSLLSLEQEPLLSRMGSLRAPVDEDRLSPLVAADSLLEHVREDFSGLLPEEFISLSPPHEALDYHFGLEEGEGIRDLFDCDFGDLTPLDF
Sequence of Signal transducer and activator of transcription 3 (Homo sapiens) (P40763 whole entry, looked up): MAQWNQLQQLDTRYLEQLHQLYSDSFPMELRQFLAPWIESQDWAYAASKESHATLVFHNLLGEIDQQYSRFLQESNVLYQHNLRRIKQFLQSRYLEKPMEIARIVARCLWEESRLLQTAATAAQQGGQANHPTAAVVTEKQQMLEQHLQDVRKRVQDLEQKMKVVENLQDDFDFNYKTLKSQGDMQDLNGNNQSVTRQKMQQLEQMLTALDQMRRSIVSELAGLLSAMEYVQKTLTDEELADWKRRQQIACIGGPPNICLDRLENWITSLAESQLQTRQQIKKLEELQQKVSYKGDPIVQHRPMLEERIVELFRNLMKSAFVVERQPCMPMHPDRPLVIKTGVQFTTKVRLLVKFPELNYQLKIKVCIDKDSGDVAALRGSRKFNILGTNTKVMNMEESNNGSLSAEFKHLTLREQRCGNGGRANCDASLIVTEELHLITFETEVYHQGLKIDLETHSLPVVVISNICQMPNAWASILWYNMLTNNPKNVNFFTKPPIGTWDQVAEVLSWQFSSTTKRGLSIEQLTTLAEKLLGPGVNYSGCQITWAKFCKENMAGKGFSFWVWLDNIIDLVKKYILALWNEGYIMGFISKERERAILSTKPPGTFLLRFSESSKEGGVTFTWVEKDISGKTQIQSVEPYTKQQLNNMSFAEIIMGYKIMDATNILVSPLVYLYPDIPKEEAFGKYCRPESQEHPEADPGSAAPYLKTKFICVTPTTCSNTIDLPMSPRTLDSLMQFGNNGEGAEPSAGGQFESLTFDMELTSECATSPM

On to `O=[N+]([O-])c1cc(C(F)(F)F)c(Cl)c([N+](=O)[O-])c1Cl`, for which the result in assay [1], in [3], in assay [4], in assay [6], in [7] and in assay [9] was inactive. Moreover, the call in [10], in assay [12], in [15], in assay [16], in assay [18] and in assay [19] was inactive. For the same molecule, the AC50 was 5.08 µM (active) in [2]; 5.43 µM (active) in assay [5]; 5.65 µM (active) in assay [8]; 5.39 µM (active) in assay [11]; 5.81 µM (active) in [13]; 6.68 µM (active) in assay [14]. The AC50 in assay [17] was 5.54 µM (active).
On to `CCNCC`, for which the result in assay [1], in assay [2], in assay [3], in assay [4], in [5] and in assay [6] was inactive. Moreover, the call in assay [7], in assay [8], in assay [9], in assay [10], in assay [11] and in assay [12] was inactive. Moreover, the outcome in assay [13], in [14], in [15], in assay [16], in [17] and in assay [18] was inactive. Further, the molecule was called inactive in assay [19].
As to `CCCCCc1cc(O)cc(O)c1`, the result in [1], in [3], in assay [4], in assay [6], in [7] and in assay [8] was inactive. Besides, the outcome in assay [9], in assay [10], in assay [11], in assay [13], in assay [14] and in [15] was inactive. The call in [17] was inactive. The AC50 in assay [2] was 154 µM (active); in [5], 36.9 µM (active); in assay [12], 9.47 µM (active); in assay [16] it was 149 µM (active); in assay [18], 100 µM (active); in assay [19], 51.7 µM (active).
`O=[N+]([O-])O`: the result in assay [1], in [2], in [3], in [4], in [5] and in [6] was inactive. For the same molecule, the outcome in assay [7], in assay [8], in assay [9], in assay [10], in assay [11] and in assay [12] was inactive. The result in [13], in assay [14], in assay [15], in assay [16], in assay [17] and in assay [18] was inactive. The molecule was classed as inactive in assay [19].
Consider `CC(C)(Cl)Cl`, for which the outcome in assay [1], in assay [2], in assay [3], in assay [4], in assay [5] and in assay [6] was inactive. Moreover, the molecule was classed as inactive in [7], in assay [8], in assay [9], in [10], in [11] and in assay [12]. For the same molecule, the result in [13], in [14], in assay [15], in [16], in assay [17] and in assay [18] was inactive. Moreover, the outcome in assay [19] was inactive.

Broadly, the AC50 is the concentration giving half of the maximal activity seen.
